Assay results as given in the supplement of paper PMC12632987.

Molecular target: T1, USP38, Q8NB14
T1 chain: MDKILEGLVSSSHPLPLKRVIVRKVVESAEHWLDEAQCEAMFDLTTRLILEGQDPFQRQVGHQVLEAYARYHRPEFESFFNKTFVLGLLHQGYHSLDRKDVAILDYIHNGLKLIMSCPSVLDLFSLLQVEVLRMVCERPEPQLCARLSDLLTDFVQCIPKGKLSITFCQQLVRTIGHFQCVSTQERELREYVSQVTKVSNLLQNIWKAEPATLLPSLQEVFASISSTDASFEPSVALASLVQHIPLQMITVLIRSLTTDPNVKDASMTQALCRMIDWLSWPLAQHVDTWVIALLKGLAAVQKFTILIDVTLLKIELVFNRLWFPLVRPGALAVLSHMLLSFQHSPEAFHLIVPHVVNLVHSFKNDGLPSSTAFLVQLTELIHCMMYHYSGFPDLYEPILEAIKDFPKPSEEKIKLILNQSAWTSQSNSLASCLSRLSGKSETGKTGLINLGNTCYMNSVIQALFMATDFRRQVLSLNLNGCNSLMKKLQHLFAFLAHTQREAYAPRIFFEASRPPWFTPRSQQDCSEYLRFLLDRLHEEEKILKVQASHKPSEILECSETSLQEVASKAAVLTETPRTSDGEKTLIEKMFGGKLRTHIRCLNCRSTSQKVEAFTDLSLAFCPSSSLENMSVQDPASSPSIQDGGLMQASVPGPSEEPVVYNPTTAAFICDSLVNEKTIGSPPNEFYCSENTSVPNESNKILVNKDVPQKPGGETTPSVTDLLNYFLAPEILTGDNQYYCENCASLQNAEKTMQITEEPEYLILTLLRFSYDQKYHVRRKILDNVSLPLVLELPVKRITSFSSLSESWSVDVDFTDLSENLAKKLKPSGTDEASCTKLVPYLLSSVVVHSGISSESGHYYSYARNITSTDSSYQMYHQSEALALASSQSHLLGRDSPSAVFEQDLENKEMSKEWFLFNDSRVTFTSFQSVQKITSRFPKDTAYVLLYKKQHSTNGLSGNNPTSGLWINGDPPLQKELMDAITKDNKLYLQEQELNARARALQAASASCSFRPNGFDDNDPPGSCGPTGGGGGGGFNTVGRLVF
Test: median log2 fold change of GCK-ALFA target abundance (FLAG IP / Myc IP barcode read proportion) (log2 ratio); each designed protein is fused to an ALFA-tag nanobody in HEK293 cells to bring the named protein to FLAG-tagged glucokinase (GCK); Myc marks an untargeted standard; higher = target protein stabilised (more abundant)
Details: target protein: 3xFLAG-MCP-GCK-ALFA reporter; HEK293 landing pad (RPLP)
Outline: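 Binders fused to an ALFA nanobody were recombined as a library into HEK293 landing-pad cells, which were induced with 2 μg mL^−1 doxycycline and then transfected to express a FLAG-tagged target and a Myc-tagged standard. After 48 h, circular RNA barcodes recovered by anti-FLAG and anti-Myc immunoprecipitation of lysates were reverse transcribed, amplified and sequenced. Each binder's target abundance is the median log2 ratio of FLAG to Myc barcode read proportions, from barcodes present at ≥10^−7 in both replicates, binders carrying ≥3 barcodes per replicate, a 10^−6 pseudocount and pooled replicates.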

B1: usp_38_diff_out_18_14_272 (protein)
chain: DEELSEALLSNLKSLKEDVKEYTKRVLRLLEANKDDPERVKRIYERAERNLEGVEKFAEEVLKEAKERGDEEVQKAAKELKEEAKKAREEIKKKVKEVLA
- median log2 fold change: -0.188

B2: usp_38_diff_out_18_14_260 (protein)
chain: SEELKEATISNLKSLKEDVKEDTERVIRLLKARKDDPEQVKRIYERAKRNLEGVKTYAEEVLKEAEEEGWEELKKAAEELLKEIEEAEKKIEAEVKEVLA
- median log2 fold change: 0.0949

B3: usp_38_diff_out_18_14_264 (protein)
chain: SEELSEAEKSALKLLKKDVEEETERVIRLLRQAKDDPERVKRIYERAKRNLAGVRKYAEEVLKRAEEAGDEETKKAAEELLKKIEEAEKRIEEEYKRVTA
- median log2 fold change: 0.118

B4: usp_38_diff_out_18_14_271 (protein)
chain: SEELAAALQSNLESLERAVREDTERVIRLLEKNRDDPERVKRIVERAERDLAGVEAYAQEVLREARAAGDAATQEAAERLLEEARRAREEIRRKAEEVLA
- median log2 fold change: -0.0538

B5: usp_38_diff_out_18_14_270 (protein)
chain: SEELKKALLSNLESLKKDVKEYTERVLRLLEKRKDDPEQVERIVERAERDLAGVEEYAKEVLKEAKKLGDEELLKAAEELIKLTKEARERIEKKREEVLK
- median log2 fold change: -0.331

B6: usp_38_diff_out_18_14_262 (protein)
chain: SEELAQADIDALNLLKEDVKKDTERKIRLLKKAKDDPELVKRIYERAKRNLEGVRTYAEEIKKRAEEAGDEETIKAAEELLKEIEEAEKKLEEAYKEVMA
- median log2 fold change: 0.391

B7: usp_38_diff_out_18_14_268 (protein)
chain: SEELAEAEVSNLKTLERDVKEDTERVIRLLRKNKDDPERVKRIYERAKRDLAGVRAYAEEVKRRAEEEGWEEVVAAAERLLKTIDEARKRIEEEYKRVME
- median log2 fold change: -0.0262

B8: usp_38_diff_out_18_14_261 (protein)
chain: SEELSEAKISALKLLEKSVKEDTERKIRLLEKAKDDPERVKRIYERALRELAGVREYAEEVLKEAKEAGDEETAEAAKRLLKTIEEARERLEEEYKRVMA
- median log2 fold change: 0.0867

B9: usp_38_diff_out_18_14_273 (protein)
chain: SEERREALLSNLKSLKKDVKEYTKRVLKLLEKNKNDPERVKRIYERAKRNLAGVKAYAEEVLKEAKEEGDEETLKAAEELIKEAKEAEEKIKKKVEEVLK
- median log2 fold change: -1.06

B10: usp_38_diff_out_18_14_274 (protein)
chain: SEELSEALKSNLESLKKDVEKDTKRTIELLKKNKDDPERVKRIVERAERNLEGVITFAEEVLKEAEKRGDEEVKKAAEELIKKAKEALEKIKEEAKKVLA
- median log2 fold change: 0.186

B11: usp_38_diff_out_18_14_266 (protein)
chain: SEELDEALVKNLETLKKDVKENTERVIKLLRKNKDDPERVKRIYERAKRNLEGVKKYAEEVLKEAEKRGWKKTVKAAKELLKEVEEAKKKIEEEYKKVME
- median log2 fold change: -0.521

B12: usp_38_diff_out_18_14_258 (protein)
chain: SAELEEATISNLKLLKEDVKKETERVIRLLEKNKDDPERVKRIYERAQRDLAGVETYAKEVLEEAKKNGWEEKEKAAKELLEEVDKAKEEIEKKVKEVLA
- median log2 fold change: 0.144

B13: usp_38_diff_out_18_14_269 (protein)
chain: SAELAAAKVSNLKTLKEDVERDTERVIRLLEANRDDPERVRRIHERALRNLEGVRKYAEEVKEEAEKEGDKETVKAAEELLKKIEEARRRIDARYAEVMA
- median log2 fold change: 0.153

B14: usp_38_diff_out_18_14_263 (protein)
chain: SEELAQADIDALNLLKKDVEEDTERVIRLLEKSKDDPERVKRIYERALRNLAGVKKYAEEVKKEAEERGNEETIKAANELLKTIEEAKKRLEEKYKEVMK
- median log2 fold change: 0.123

B15: usp_38_diff_out_18_14_267 (protein)
chain: SAELSEALKSNLETLTADVAADTDRVIRLLDARKDDPEAVKRIHERARRNLAGVEAYAEEVKAEAEKAGDAEVKAAAEKLLAAVAAARARIDARYAEVMA
- median log2 fold change: 0.0912

B16: usp_38_diff_out_18_14_259 (protein)
chain: SEELTEALISNLESLKEDVKKDTERVIRLLEKRKDDPEQVKRIKERFERDLAGVEKYAKEVLEEAKKEGNEKLAKAAEELLKTVEAARKEVEEKVAKVLA
- median log2 fold change: -0.00381
